Holding throughout (assay): DAPPL (digital affinity profiling via proximity ligation, sequencing); 10 mM Tris-HCl pH 7.5, 50 mM NaCl, 1 mM DTT, 4% glycerol, room temperature, 30 min; GST-TFs on glutathione beads, 16-mer random dsDNA library, 0.1% formaldehyde crosslink after washing; high values mean tight binding
Details in all cases: protein: recombinant; tags: N-terminal GST; dsDNA, one strand shown

In one experiment the target is T1, ERF (Homo sapiens, UniProt P50548 1-548).
T1 sequence: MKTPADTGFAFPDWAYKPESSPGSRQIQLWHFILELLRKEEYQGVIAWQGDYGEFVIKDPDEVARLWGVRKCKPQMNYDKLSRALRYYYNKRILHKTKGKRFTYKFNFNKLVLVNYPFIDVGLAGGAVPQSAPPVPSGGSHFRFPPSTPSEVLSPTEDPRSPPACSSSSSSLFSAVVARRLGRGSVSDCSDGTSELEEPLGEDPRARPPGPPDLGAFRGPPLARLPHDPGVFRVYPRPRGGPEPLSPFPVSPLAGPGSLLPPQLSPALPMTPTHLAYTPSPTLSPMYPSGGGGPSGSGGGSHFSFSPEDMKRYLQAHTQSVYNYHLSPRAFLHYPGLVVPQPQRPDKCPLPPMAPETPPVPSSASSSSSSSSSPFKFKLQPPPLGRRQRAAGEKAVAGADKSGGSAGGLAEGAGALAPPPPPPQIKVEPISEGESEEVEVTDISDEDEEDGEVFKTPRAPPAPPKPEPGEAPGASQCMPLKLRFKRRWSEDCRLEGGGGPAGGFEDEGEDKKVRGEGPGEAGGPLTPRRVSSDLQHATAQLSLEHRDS
In outline: (§1)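 In yeast, human transcription factors were expressed with a GST fusion, then pulled down on glutathione beads and given DNA barcodes. Pooled with a tag-only sample, they were exposed to 200 nmole of a 16-mer random double-stranded DNA library (Tris/NaCl/DTT/glycerol buffer, room temperature, 30 min), washed, crosslinked with 0.1% formaldehyde, proximity-ligated using BsaI/T4 ligase for 1 h at 37 °C, PCR-amplified and read on an Illumina NextSeq500. Each hexamer's frequency of reads for a factor, divided by the matching frequency for the tag-only sample, gives the binding signal.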

A further experiment concerns the target T2, ETV3L (Homo sapiens, UniProt Q6ZN32 1-361).
T2 sequence: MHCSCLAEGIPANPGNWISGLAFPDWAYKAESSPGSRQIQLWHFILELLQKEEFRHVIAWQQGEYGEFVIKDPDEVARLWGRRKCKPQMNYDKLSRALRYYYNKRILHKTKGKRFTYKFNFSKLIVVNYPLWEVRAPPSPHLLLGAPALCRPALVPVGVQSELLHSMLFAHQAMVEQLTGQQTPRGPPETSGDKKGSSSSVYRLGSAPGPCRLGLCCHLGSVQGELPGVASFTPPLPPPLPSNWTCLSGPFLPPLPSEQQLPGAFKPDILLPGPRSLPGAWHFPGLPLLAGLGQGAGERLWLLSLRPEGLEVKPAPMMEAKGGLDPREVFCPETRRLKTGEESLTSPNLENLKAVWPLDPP
In a few lines:
as §1

Another experiment has as its target T3, ETS2 (Homo sapiens, UniProt P15036 1-469).
T3 sequence: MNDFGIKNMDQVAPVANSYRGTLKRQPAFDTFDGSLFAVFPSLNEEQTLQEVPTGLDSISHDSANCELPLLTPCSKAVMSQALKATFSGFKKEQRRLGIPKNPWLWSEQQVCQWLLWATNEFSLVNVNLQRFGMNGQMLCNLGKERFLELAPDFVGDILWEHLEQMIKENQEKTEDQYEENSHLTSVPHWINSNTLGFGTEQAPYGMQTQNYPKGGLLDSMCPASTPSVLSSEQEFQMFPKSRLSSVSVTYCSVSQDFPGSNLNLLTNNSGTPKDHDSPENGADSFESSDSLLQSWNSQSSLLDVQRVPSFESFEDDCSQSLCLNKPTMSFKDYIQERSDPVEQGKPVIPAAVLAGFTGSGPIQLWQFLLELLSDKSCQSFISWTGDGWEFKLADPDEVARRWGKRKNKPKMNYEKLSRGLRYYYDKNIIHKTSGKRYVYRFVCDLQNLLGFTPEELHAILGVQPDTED
In outline:
as §1

The target in a further experiment is T4, SPDEF (Homo sapiens, UniProt O95238 1-335).
T4 sequence: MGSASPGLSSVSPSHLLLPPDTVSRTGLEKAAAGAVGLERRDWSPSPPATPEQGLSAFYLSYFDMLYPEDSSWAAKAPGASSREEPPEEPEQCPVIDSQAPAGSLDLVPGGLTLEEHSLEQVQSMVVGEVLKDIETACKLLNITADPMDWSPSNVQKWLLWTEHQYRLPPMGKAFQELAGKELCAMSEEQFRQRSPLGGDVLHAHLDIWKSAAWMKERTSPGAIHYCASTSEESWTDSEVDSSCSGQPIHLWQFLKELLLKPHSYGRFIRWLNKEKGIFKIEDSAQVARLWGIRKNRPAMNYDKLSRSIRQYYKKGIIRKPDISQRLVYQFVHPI
In a few lines:
as §1

A further experiment addresses T5, ETV7 (Homo sapiens, UniProt Q9Y603 1-341).
T5 sequence: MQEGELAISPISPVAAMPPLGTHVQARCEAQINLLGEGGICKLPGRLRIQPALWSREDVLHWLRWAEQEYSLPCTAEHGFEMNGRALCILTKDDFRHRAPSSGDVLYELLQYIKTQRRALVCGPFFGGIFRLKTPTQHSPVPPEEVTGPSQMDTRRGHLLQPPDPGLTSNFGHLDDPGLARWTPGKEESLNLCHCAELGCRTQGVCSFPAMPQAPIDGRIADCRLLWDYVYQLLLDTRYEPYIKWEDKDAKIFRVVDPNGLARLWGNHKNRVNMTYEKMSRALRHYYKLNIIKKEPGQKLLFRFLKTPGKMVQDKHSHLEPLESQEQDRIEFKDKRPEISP
In a few lines: as §1

A further experiment deals with T6, ELF5 (Homo sapiens, UniProt Q9UKW6-2 1-255).
T6 sequence: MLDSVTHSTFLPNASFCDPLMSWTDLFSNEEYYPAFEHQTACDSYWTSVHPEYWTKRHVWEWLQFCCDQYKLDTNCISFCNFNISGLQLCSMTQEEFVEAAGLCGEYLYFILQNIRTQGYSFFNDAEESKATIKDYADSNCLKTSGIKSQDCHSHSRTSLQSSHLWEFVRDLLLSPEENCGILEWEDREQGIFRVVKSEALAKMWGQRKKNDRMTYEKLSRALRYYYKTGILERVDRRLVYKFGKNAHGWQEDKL
In outline:
as §1

The target of a further experiment is T7, ETV3 (Homo sapiens, UniProt P41162-2 1-143).
T7 sequence: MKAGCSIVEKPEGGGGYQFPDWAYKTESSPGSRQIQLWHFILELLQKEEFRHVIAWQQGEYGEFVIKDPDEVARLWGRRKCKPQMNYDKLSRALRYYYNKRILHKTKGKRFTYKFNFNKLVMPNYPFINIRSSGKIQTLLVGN
In a few lines: as §1

In another experiment the target is ETV6 (Homo sapiens, UniProt P41212 1-452). In outline:
as §1

Sequence of ETV6 (P41212 whole entry): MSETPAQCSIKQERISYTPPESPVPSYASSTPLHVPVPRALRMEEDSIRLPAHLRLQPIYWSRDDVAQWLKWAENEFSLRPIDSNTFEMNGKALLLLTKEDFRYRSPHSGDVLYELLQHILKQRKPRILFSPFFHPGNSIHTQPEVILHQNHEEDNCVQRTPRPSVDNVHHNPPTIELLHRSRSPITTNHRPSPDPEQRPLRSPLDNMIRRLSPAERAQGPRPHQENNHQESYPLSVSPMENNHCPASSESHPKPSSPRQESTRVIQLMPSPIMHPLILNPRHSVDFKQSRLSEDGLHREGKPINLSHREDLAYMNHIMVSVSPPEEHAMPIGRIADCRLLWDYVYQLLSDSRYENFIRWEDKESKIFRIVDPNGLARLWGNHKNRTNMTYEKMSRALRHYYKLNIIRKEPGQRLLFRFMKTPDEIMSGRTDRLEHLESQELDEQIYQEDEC

As for TGACCC, the binding signal with ERF was 1.4 fold enrichment (6-mer frequency, TF over GST control); in the experiment with ETV3L, 1.3 fold enrichment (6-mer frequency, TF over GST control); in the experiment with ETS2, 1.38 fold enrichment (6-mer frequency, TF over GST control); in the experiment with SPDEF, 1.49 fold enrichment (6-mer frequency, TF over GST control); in the experiment with ETV7, 1.4 fold enrichment (6-mer frequency, TF over GST control); in the experiment with ELF5 it was 1.4 fold enrichment (6-mer frequency, TF over GST control). Further, the binding signal with ETV3 was 1.39 fold enrichment (6-mer frequency, TF over GST control); in the experiment with ETV6, 1.28 fold enrichment (6-mer frequency, TF over GST control).
For TCTCTT, the binding signal with ERF is 1.37 fold enrichment (6-mer frequency, TF over GST control); with ETV3L, 1.49 fold enrichment (6-mer frequency, TF over GST control); with ETS2, 1.37 fold enrichment (6-mer frequency, TF over GST control); in the experiment with SPDEF, 1.32 fold enrichment (6-mer frequency, TF over GST control); with ETV7 it was 1.17 fold enrichment (6-mer frequency, TF over GST control); in the experiment with ELF5, 1.39 fold enrichment (6-mer frequency, TF over GST control). Moreover, the binding signal is 1.44 fold enrichment (6-mer frequency, TF over GST control) with ETV3 and 1.36 fold enrichment (6-mer frequency, TF over GST control) with ETV6.
TGCTGG: the binding signal was 1.2 fold enrichment (6-mer frequency, TF over GST control) with ERF; 1.22 fold enrichment (6-mer frequency, TF over GST control) in the experiment with ETV3L; 1.07 fold enrichment (6-mer frequency, TF over GST control) with ETS2; 1.15 fold enrichment (6-mer frequency, TF over GST control) with SPDEF; 1.13 fold enrichment (6-mer frequency, TF over GST control) with ETV7; 1.07 fold enrichment (6-mer frequency, TF over GST control) with ELF5. The binding signal is 1.11 fold enrichment (6-mer frequency, TF over GST control) with ETV3 and 1.06 fold enrichment (6-mer frequency, TF over GST control) with ETV6.
Regarding TGAATA, the binding signal with ERF was 1.16 fold enrichment (6-mer frequency, TF over GST control); with ETV3L, 1.11 fold enrichment (6-mer frequency, TF over GST control); with ETS2, 1.05 fold enrichment (6-mer frequency, TF over GST control); with SPDEF, 1.09 fold enrichment (6-mer frequency, TF over GST control); in the experiment with ETV7 it was 1.05 fold enrichment (6-mer frequency, TF over GST control); in the experiment with ELF5 it was 1.07 fold enrichment (6-mer frequency, TF over GST control). In addition, the binding signal is 1.14 fold enrichment (6-mer frequency, TF over GST control) with ETV3 and 1.08 fold enrichment (6-mer frequency, TF over GST control) with ETV6.
On to CTGTTT, for which the binding signal in the experiment with ERF is 1.37 fold enrichment (6-mer frequency, TF over GST control); in the experiment with ETV3L, 1.49 fold enrichment (6-mer frequency, TF over GST control); in the experiment with ETS2 it was 1.45 fold enrichment (6-mer frequency, TF over GST control); with SPDEF, 1.42 fold enrichment (6-mer frequency, TF over GST control); with ETV7, 1.38 fold enrichment (6-mer frequency, TF over GST control); with ELF5, 1.62 fold enrichment (6-mer frequency, TF over GST control). Also, the binding signal with ETV3 is 1.36 fold enrichment (6-mer frequency, TF over GST control); with ETV6 it was 1.49 fold enrichment (6-mer frequency, TF over GST control).
In the case of TACTGT, the binding signal was 1.2 fold enrichment (6-mer frequency, TF over GST control) in the experiment with ERF; 1.15 fold enrichment (6-mer frequency, TF over GST control) with ETV3L; 1.16 fold enrichment (6-mer frequency, TF over GST control) with ETS2; 1.11 fold enrichment (6-mer frequency, TF over GST control) with SPDEF; 1.04 fold enrichment (6-mer frequency, TF over GST control) with ETV7; 1.14 fold enrichment (6-mer frequency, TF over GST control) with ELF5. Besides, the binding signal with ETV3 was 1.13 fold enrichment (6-mer frequency, TF over GST control); with ETV6, 1.1 fold enrichment (6-mer frequency, TF over GST control).
Take TAAGTT: the binding signal with ERF was 1.18 fold enrichment (6-mer frequency, TF over GST control); in the experiment with ETV3L, 1.4 fold enrichment (6-mer frequency, TF over GST control); in the experiment with ETS2 it was 1.38 fold enrichment (6-mer frequency, TF over GST control); with SPDEF it was 1.42 fold enrichment (6-mer frequency, TF over GST control); with ETV7, 1.36 fold enrichment (6-mer frequency, TF over GST control); with ELF5 it was 1.29 fold enrichment (6-mer frequency, TF over GST control). For the same sequence, the binding signal was 1.27 fold enrichment (6-mer frequency, TF over GST control) with ETV3 and 1.49 fold enrichment (6-mer frequency, TF over GST control) in the experiment with ETV6.
Consider CTGCTC, for which the binding signal with ERF is 1.29 fold enrichment (6-mer frequency, TF over GST control); with ETV3L, 1.43 fold enrichment (6-mer frequency, TF over GST control); with ETS2 it was 1.28 fold enrichment (6-mer frequency, TF over GST control); with SPDEF, 1.26 fold enrichment (6-mer frequency, TF over GST control); with ETV7, 1.29 fold enrichment (6-mer frequency, TF over GST control); with ELF5, 1.29 fold enrichment (6-mer frequency, TF over GST control). In addition, the binding signal with ETV3 is 1.22 fold enrichment (6-mer frequency, TF over GST control); with ETV6, 1.16 fold enrichment (6-mer frequency, TF over GST control).
Consider TCGACT, for which the binding signal was 1.34 fold enrichment (6-mer frequency, TF over GST control) with ERF; 1.27 fold enrichment (6-mer frequency, TF over GST control) in the experiment with ETV3L; 1.37 fold enrichment (6-mer frequency, TF over GST control) in the experiment with ETS2; 1.29 fold enrichment (6-mer frequency, TF over GST control) in the experiment with SPDEF; 1.32 fold enrichment (6-mer frequency, TF over GST control) with ETV7; 1.28 fold enrichment (6-mer frequency, TF over GST control) in the experiment with ELF5. The binding signal was 1.4 fold enrichment (6-mer frequency, TF over GST control) with ETV3 and 1.35 fold enrichment (6-mer frequency, TF over GST control) with ETV6.

Values taken from paper PMC7862700, “An all-to-all approach to the identification of sequence-specific readers for epigenetic DNA modifications on cytosine”.
